Where a name gives a salt, the structure may show the parent alone. ± gives the standard deviation.
Tests used:
Jurkat [1] = assay: mean cell size (FSC-A) relative to DMSO control (fraction of control); higher = larger cells; conditions: 48 h
Summary of the method: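 Jurkat cells at 600 cells/µl were incubated for 1 h and then treated for 48h with the Enzo Screen-Well FDA Approved Drug Library v2.0 at 25µM, with DMSO at 0.9% (v/v) final. Compounds that reduced counts below 20% of controls were retested in 10-fold dilutions down to 25nM. Cell count and mean cell size, taken as forward scatter area, were measured by flow cytometry relative to solvent-only controls. Each plate carried 6-12 controls, and values are means of 3 biological replicates.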

Jurkat [2] = assay: cell count relative to DMSO control (fraction of control); higher = more cells (less growth inhibition); conditions: 48 h

Compound	mean cell size (Jurkat [1])	cell count (Jurkat [2])
COc1cc2c(c(OC)c1OC)-c1ccc(OC)c(=O)cc1[C@@H](NC(C)=O)CC2 [Colchicine] (concentration: 25 nM)	0.967 ± 0.026	0.071 ± 0.007
CN1[C@@H]2CC[C@H]1C[C@@H](OC(=O)C(CO)c1ccccc1)C2 (some centres undefined) [Atropine Sulfate Monohydrate] (concentration: 25 µM)	0.974 ± 0.017	0.677 ± 0.057
Cc1nnc2n1-c1ccc(Cl)cc1C(c1ccccc1Cl)=NC2 [Triazolam] (concentration: 25 µM)	0.935 ± 0.05	0.992 ± 0.11
CN(C)[C@@H]1C(=O)C(C(N)=O)=C(O)[C@@]2(O)C(=O)C3=C(O)c4c(O)cccc4[C@@](C)(O)[C@H]3[C@H](O)[C@@H]12 [Oxytetracycline·HCl] (concentration: 25 µM)	0.894 ± 0.014	0.884 ± 0.1
Cn1c(CCCC(=O)O)nc2cc(N(CCCl)CCCl)ccc21 [Bendamustine·HCl] (concentration: 25 µM)	1.26 ± 0.022	0.2666 ± 0.00052
N.N.[Cl][Pt][Cl] [Cisplatin (Cis-Diamineplatinum(Ii) Dichloride )] (concentration: 25 µM)	1.043 ± 0.0024	0.895 ± 0.045
O=P1(NCCCl)OCCCN1CCCl (centres undefined) [Ifosfamide] (concentration: 25 µM)	0.938 ± 0.026	0.372 ± 0.12
CC(C)N(CCC(C(N)=O)(c1ccccc1)c1ccccn1)C(C)C (centres undefined) [Disopyramide] (concentration: 25 µM)	0.985 ± 0.041	0.733 ± 0.14
O=C1CN=C(c2ccccc2Cl)c2cc([N+](=O)[O-])ccc2N1 [Clonazepam] (concentration: 25 µM)	1.02 ± 0.06	0.659 ± 0.12
N[C@@H](Cc1ccc(N(CCCl)CCCl)cc1)C(=O)O [Melphalan] (concentration: 250 nM)	1.02 ± 0.022	0.46 ± 0.08
O=c1[nH]c2ccccc2n1C1CCN(CCCC(c2ccc(F)cc2)c2ccc(F)cc2)CC1 [Pimozide] (concentration: 2.5 µM)	1.08 ± 0.033	0.663 ± 0.14
Oc1ccc2c(c1)[C@@]13CCCC[C@@]1(O)[C@@H](C2)N(CC1CCC1)CC3 [Butorphanol-(+)-Tartrate (Schedule Iv)] (concentration: 25 µM)	0.952 ± 0.049	0.586 ± 0.075
CC[C@@H](CO)NC(=O)[C@@H]1C=C2c3cccc4[nH]cc(c34)C[C@H]2N(C)C1 [Methylergonovine Maleate] (concentration: 25 µM)	1.01 ± 0.016	0.865 ± 0.15
C[N+]1(C)[C@@H]2CC(OC(=O)[C@H](CO)c3ccccc3)C[C@H]1[C@@H]1O[C@@H]12 (stereo partly drawn) [Methscopolamine Bromide ((-)-Scopolamine Methyl Bromide)] (concentration: 25 µM)	1.05 ± 0.046	0.683 ± 0.089
O=C(O[C@H]1C[C@H]2CC[C@@H](C1)[N+]21CCCC1)C(O)(c1ccccc1)c1ccccc1 [Trospium Chloride] (concentration: 25 µM)	1.07 ± 0.049	0.982 ± 0.079
NC(=O)C[S+]([O-])C(c1ccccc1)c1ccccc1 (centres undefined) [Modafinil (Schedule Iv)] (concentration: 25 µM)	0.968 ± 0.014	0.807 ± 0.05
CC(C)c1cccc(C(C)C)c1O [Propofol] (concentration: 25 µM)	0.972 ± 0.025	1.11 ± 0.027

From the supplement of paper PMC4709259
